40 compounds from PubChem BioAssay (Tox21) can be followed below.

Inconclusive results are not listed. Activity calls are given as the source filed them. Calls come from the whole dose curve.
% is set by controls: 0 for no effect and ±100 for the full control effect.

The nature of this assay: qHTS assay to identify small molecule agonists or antagonists of the thyroid stimulating hormone receptor (TSHR) signaling pathway - wild type cell line counter screen (AID 1259384). The following applies: HEK293 wild type, cAMP HTRF counter-screen, active compounds read high; series mostly up to 92.4 µM. An excerpt:
U.S. Tox21 Program National Center for Advancing Translational Sciences [NCATS] NIH Chemical Genomics Center [NCGC] U.S. Environmental Protection Agency [EPA] National Institutes of Environmental Health Sciences [NIEHS] National Toxicology Program [NTP] U.S. Food and Drug Administration [FDA] Tox21 Assay Overview: TSHR is the receptor for thyrotropin (thyroid stimulating hormone or TSH), a member of the glycoprotein hormone family. TSH is released by the anterior pituitary gland and is the main regulator of thyroid gland growth and development. Upon binding circulating thyrotropin, a G-protein signal cascade activates adenylyl cyclase and […] cAMP concentration is increased. cAMP is a key second messenger involved extensively in cellular signal transduction pathways associated with the majority of G-protein coupled receptors (GPCRs). The activation of these GPCRs by neurotransmitters, lipids, nucleotides, peptides and hormones results in the activation or the inhibition of plasma membrane-bound adenylate cyclase through heterotrimeric G-proteins. A cell-based TSHR-Hek293 assay can be used to identify TSHR agonists. To eliminate the false positive compounds identified from screening a cell-based TSHR-Hek293 cell line, cAMP assay in a wild type Hek293 cells was used as a counter screening.
Tox21 Assay Protocol Summary: Hek293 cells (wild type) were dispensed at 800 cells/4 uL/well in 1536-well white plates using a Multidrop dispenser. After the assay plates were incubated at a 37 C/5% CO2 incubator for 18 hrs, 23 nL of compounds dissolved in DMSO, positive controls or DMSO only was transferred to the assay plate by a pin tool, followed by 1 ul medium containing Ro20-1724. After 30 min of incubation at room temperature, 2.5 ul/well of cAMP-d2 and 2.5 ul/well of anti-cAMP-cryptate were added respectively into the assay plates using a Flying Reagent Dispenser. The plates were incubated at room temperature for 1 hr. The fluorescence intensity in the plates was measured using an Envision plate reader. Each test compound was measured at 15 concentrations and in triplicates.
`Cc1ccccc1C(N)=O`: the outcome was inactive.

Consider `C=CC(=O)CCCCC`, for which the result was inactive.

On to `C=C(C)C1CC=C(C)C(=O)C1` (stereo not given), for which the result was inactive.

As to `CCCSSCCC`, the result was inactive.

With `CN(C)C(C)(C)CO`, the outcome was inactive.

On to `OCCN1CCOCC1`, for which the call was inactive.

On to `CC12CCC(C1)C(C)(C)C2O` (stereo not given), for which the call was inactive.

Regarding `COC(=O)c1ccccc1C(=O)O`, the result was inactive.

On to `O=C(O)CONC(=O)c1ccccc1`, for which the outcome was inactive.

As to `Cc1ccc(C)c([N+](=O)[O-])c1`, the result was inactive.

As to `Cn1c(=O)c2[nH]c(Br)nc2n(C)c1=O`, the call was inactive.

In the case of `CCCC(=O)OCCC(C)CCC=C(C)C` (stereo not given), the compound was called inactive.

Regarding `CC(O)COC(C)(C)C` (stereo not given), the compound was called inactive.

Turning to `C=CCSSCCC`, the call was inactive.

Regarding `CN(C)CCN(C)CCO`, the result was inactive.

Consider `COc1cc(OC)nc(O[C@H](C(=O)O)C(OC)(c2ccccc2)c2ccccc2)n1`, for which the compound was called inactive.

Regarding `C=CCN1C[C@H](C(=O)N(CCCN(C)C)C(=O)NCC)C[C@@H]2c3cccc4[nH]cc(c34)C[C@H]21`, the compound was called inactive.

Take `COC(=O)c1cccc(Cl)c1`: the compound was classed as inactive.

`C/C=C(\C)C(C)=O`: the call was inactive.

With `O=[N+]([O-])c1c(Cl)cc(Cl)cc1Cl`, the compound was called inactive.

As for `CCCCCCCCCCCCCCCCCCOCCO`, the cAMP activity change was -0.284% [at 18.9 µM] (inactive).

With `O=C1OCCO1`, the compound was classed as inactive.

`CC(C)CO`: the call was inactive.

With `CCCCOCCOC(=O)COc1ccc(Cl)cc1Cl`, the outcome was inactive.

Regarding `C=C(C)[C@@H]1CC=C(C)C(=O)C1`, the compound was called inactive.

On to `C[C@H]1[C@@H](c2ccccc2)NC(=O)N1C`, for which the outcome was inactive.

`CC(=O)C1C(=O)C=C(C)OC1=O` (stereo not given): the call was inactive.

As for `O=C1NC(c2ccccc2)(c2ccccc2)C(=O)N1COP(=O)(O)O`, the compound was called inactive.

Take `O=C(CCCCC(=O)Nc1c(I)cc(I)c(C(=O)O)c1I)Nc1c(I)cc(I)c(C(=O)O)c1I`: the call was inactive.

As to `CCC/C=C(\C=O)CC`, the compound was classed as inactive.

For `O=NN(CCCl)C(=O)NC1CCCCC1`, the outcome was inactive.

Regarding `CC1CCc2c(N3CCC(O)CC3)c(F)cc3c(=O)c(C(=O)O)cn1c23` (stereo not given), the result was inactive.

As to `[O]=[Mo](=[O])=[O]`, the cAMP activity change was -1.05% [at 18.9 µM] (inactive).

In the case of `CCC(=O)c1c(O)cc(O)cc1O`, the outcome was inactive.

As for `CC(O)CC(C)O` (stereo not given), the call was inactive.

`CCOCCOCC`: the compound was classed as inactive.

In the case of `O=C[O][Al]([O]C=O)[O]C=O`, the compound was classed as inactive.

Consider `NCc1ccc(S(N)(=O)=O)cc1`, for which the call was inactive.

In the case of `C/C(=C1\CCOC(=O)S1)N(C=O)Cc1cnc(C)nc1N`, the compound was classed as inactive.

Regarding `CN1CCOC(c2ccccc2)c2ccccc2C1` (stereo not given), the result was inactive.
